# KKLEB cytotox = CF airway cell cytotoxicity counter-screen | KKLEB CF airway cells viability, ATPlite luminescence, overnight; stronger effect = lower value; cells stimulated with P. aeruginosa culture filtrate | activity change (cytotoxicity), % at 5 µM | 360,000 compounds, 0.36% hits | AID 602141;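 active = corrected activity change at or below -50% at 5 µM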
# HIF-2a block = blocks HIF-2a reporter activity; 786-0 RCC cells HIF-2a reporter, luciferase luminescence, overnight; inhibition, % at 18.8 µM; 360,000 compounds, 0.72% hits;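 active = inhibition of the luminescence signal of 40% or more relative to plate controls, in a single-dose primary screen at 18.75 µM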
# iPSC survival up = increases survival of single human iPS cells | 360,000 compounds, 0.044% hits | survival enhancement, % at 20 µM | hiPSC single-cell survival, ATPlite luminescence; 100% = ROCK inhibitor wells, 0% = DMSO | AID 602274; in the data active = survival enhancement above about 18%;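 note: cells exposed to compounds for 16 hours before the ATP read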
# LGR2 inh = Drosophila LGR2 receptor signaling inhibition; HEK293 LGR2, CRE-luciferase, bursicon-stimulated, 4 h; inhibition, % at 9.99 µM; 380,000 compounds, 0.35% hits;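 active = drop in luminescence signal, shown as inhibition above about 50% in the replicate tests, limit read from the data, passing the limit was not always enough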;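 note: agonist challenge used bursicon conditioned medium at about half maximal strength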
# TWEAK Fn14 block = TWEAK-Fn14 signaling inhibition; TWEAK-stimulated Fn14 reporter cells, luciferase luminescence, 8 h; inhibition, % at 10 µM; 360,000 compounds, 2% hits; AID 1159606; in the data active = inhibition above about 50%
# CF NFkB block = inhibitors of cystic fibrosis induced NF-kB. 360,000 compounds, 0.86% hits. inhibition, % at 5 µM. AID 588850. KKLEB NF-kB-GFP reporter, PAF-induced, GFP fluorescence overnight;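 active = at least 50% inhibition at 5 µM, scaled per plate between neutral and stimulator controls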;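 note: PAF is a Pseudomonas aeruginosa culture filtrate used as stimulus; plate controls were PAF-stimulated DMSO wells for no effect and unstimulated DMSO wells for full effect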
# * marks the source's active call; other numbers are inactive results; / = no result shown. An excerpt weighted towards active compounds, which were near 2.3% of everything screened.
SMILES,KKLEB cytotox,HIF-2a block,iPSC survival up,LGR2 inh,TWEAK Fn14 block,CF NFkB block
CNC[C@@H]1OCCCC[C@@H](C)Oc2ccc(NS(=O)(=O)c3ccccc3)cc2C(=O)N([C@H](C)CO)C[C@H]1C,/,/,/,-14,/,/
O=C(Nc1ccc2c(c1)OCCO2)C(c1ccnc2ccccc12)N1CCN(c2ccc(C(F)(F)F)cn2)CC1 (configuration not stated),16,33,-2,-2,89*,-8
COc1ccc(Cl)cc1C(=O)O/N=C(\N)c1ccccn1,1,-241,-1,-58,-12,-2
CC1CCN(c2ccc(NC(=O)c3ccc([N+](=O)[O-])o3)cc2)CC1,-98*,53*,-1,2,42,95*
CCCC(C(=O)NCc1ccco1)N(CC1CCCO1)C(=O)CNS(=O)(=O)c1ccc(F)cc1 (configuration not stated),1,14,1,-18,-4,10
CC(C)c1ccc(OCc2ccc(C(=O)O)o2)cc1,-7,49*,1,-1,37,13
COc1ccc(-n2nc(C(=O)NCC(=O)NCCCN3CCOCC3)c3ccccc3c2=O)cc1OC,-76*,4,0,14,-3,13
C(=C\c1nc2ccccc2[nH]1)/c1ccccc1,16,-6,-6,/,75*,5
Nc1cc2c3ccccc3ccc2c2ccccc12,-78*,-318,-3,86*,103*,88*
CCN(CC)c1ccc2nc3ccc(N)cc3[n+](-c3ccccc3)c2c1,-8,1,0,59*,11,-18
COc1ccc(C(=O)N/N=C/c2ccc(OC)c(CN3CCCc4ccccc43)c2)cc1,19,-25,0,-4,58*,4
CC(C)NC(=O)Nc1ccc2c(c1)C(=O)N([C@@H](C)CO)C[C@H](C)[C@@H](CN(C)Cc1ccncc1)OCCCC[C@H](C)O2,/,/,/,-1,/,/
CCC(=O)Nc1nc(C)c(-c2csc(Nc3ccc(C(=O)O)cc3)n2)s1,4,11,0,-10,1,-1
Cc1ccc(C(=O)c2ccc(O)cc2)cc1C,3,-126,0,/,-9,5
Cc1cccc(NC(=O)/C(C#N)=C/c2cn(CC(=O)NCc3ccco3)c3ccccc23)c1,-63*,2,0,-5,-14,60*
COc1ccc(C(=O)Nc2nnc(SCC(=O)NC3CCCC3)s2)c(OC)c1,-26,-115,-1,-42,74*,-25
C[C@@H]1CCCCO[C@@H](CN(C)C(=O)c2ccncc2)[C@H](C)CN([C@@H](C)CO)C(=O)c2cc(NS(=O)(=O)c3ccc(F)cc3)ccc2O1,/,/,/,1,/,/
CC(C)(C)OC(=O)N[C@@H](Cc1ccccc1)c1nnc(SCC(N)=O)o1,15,9,-1,-5,10,-6
CC1CCN(CCC(=O)NN)CC1,-16,20,-2,11,17,27
O=C(O)c1c2c(nc3ccccc13)/C(=C/c1ccc(O)cc1)CC2,-3,-19,-3,71*,77*,-19
Cc1ccccc1-c1nc2sc3c(c2c(=O)n1N)CCCC3,-13,-127,-2,/,71*,-18
CC(=O)c1cccc(N(C(=O)c2ccco2)C(C(=O)NC2CCCC2)c2ccccc2F)c1 (configuration not stated),17,12,0,-3,53*,-21
CCN(CC)c1cc2nc(C)n(Cc3ccccc3)c(=O)c2cc1NC(=O)C1CC1,2,-4,-1,/,3,9
Clc1ccc(OCc2nc(-c3ccccn3)no2)c(Br)c1,-32,-56,-3,69*,67*,-25
CCOC(=O)c1c(-c2ccccc2)nnn1-c1nc(OCC)nc(N2CCCCC2)n1,10,9,3,/,53*,4
Cc1ccc(C(=O)NN=CC(=O)c2ccccc2)c(C)c1,-4,-213,2,70*,65*,-3
COc1ccc(/C=C2\SC(=NCc3ccccc3)NC2=O)cc1,-39,-19,0,12,14,32

# Screening data (PubChem BioAssay)
